Here are results for 31 compounds from the supplement of paper PMC13380429.

Molecules are shown by their SMILES.

Assay [1] relates to Vero E6 infected with SARS-CoV-2. Description: morphology score (similarity to uninfected cells); higher = more like uninfected cells. As to conditions: 24 h.
For assay [2] the test system is unchanged. In words: SARS-CoV-2 infection rate relative to infected DMSO; higher = more infection, active = 60 or less. To be noted: 24 h.

The compound `CCN1C(=O)CNc2ncc(-c3ccc(-c4nc[nH]n4)nc3C)nc21` (10 µM) yielded a morphology score in assay [1] of -0.0465. Also, the SARS-CoV-2 infection rate in assay [2] was 96.5% (inactive).

On to `C[C@H](N)[C@H](O)c1cccc(O)c1` [metaraminol] (10 µM), for which, in assay [1], the morphology score is -0.0578. Further, the SARS-CoV-2 infection rate in assay [2] is 104% (inactive).

In the case of `CCNC(=O)[C@@H]1CCCN1C(=O)[C@H](CCCNC(=N)N)NC(=O)[C@H](CC(C)C)NC(=O)[C@@H](C)NC(=O)[C@H](Cc1ccc(O)cc1)NC(=O)[C@H](CO)NC(=O)[C@H](Cc1c[nH]c2ccccc12)NC(=O)[C@H](Cc1cnc[nH]1)NC(=O)[C@@H]1CCC(=O)N1` [alarelin] (10 µM), the morphology score in assay [1] was -0.246. Also, in assay [2], the SARS-CoV-2 infection rate is 114% (inactive).

Take `C[C@H]1O[C@@H](Oc2c(-c3cc(O)c(O)c(O)c3)oc3cc(O)cc(O)c3c2=O)[C@@H](O)[C@@H](O)[C@@H]1O` [myricitrin] (10 µM): in assay [1], the morphology score came out at 0.147. The SARS-CoV-2 infection rate in assay [2] was 103% (inactive).

In assay [1], `Cc1ccc2c(-c3ccccc3)nc(=O)n(C(C)C)c2c1` [proquazone] (10 µM) returned a morphology score of 0.0698. Also, the SARS-CoV-2 infection rate in assay [2] was 103% (inactive).

`CC(=O)O[C@]1(C(C)=O)CC[C@H]2[C@@H]3CCC4=CC(=O)CCC4=C3[C@@H](c3ccc(N(C)C)cc3)C[C@@]21C` [Ulipristal acetate] (10 µM): the morphology score in assay [1] turned out to be 0.286. In assay [2], the SARS-CoV-2 infection rate is 104% (inactive).

As to `O=C(N[C@H](CO)[C@H](O)c1ccc([N+](=O)[O-])cc1)C(Cl)Cl` [chloramphenicol] (10 µM), the morphology score in assay [1] was -0.278. Also, the SARS-CoV-2 infection rate in assay [2] was 117% (inactive).

As for `O=C(O)c1ccccc1` [benzoic-acid] (10 µM), the morphology score in assay [1] was 0.0363. For the same compound, the SARS-CoV-2 infection rate in assay [2] is 110% (inactive).

`Cc1oc(=O)oc1COC(=O)C1=C([C@H]2CCCO2)S[C@@H]2[C@@H]([C@@H](C)O)C(=O)N12` [faropenem-medoxomil] (10 µM) displayed a morphology score in assay [1] of -0.119. For the same compound, the SARS-CoV-2 infection rate in assay [2] is 114% (inactive).

`Cc1cn2nc([C@@H]3CCCCN3C(=O)c3cc(Cl)ccc3NS(C)(=O)=O)cc2nc1N1CC[C@H](N)C1` [presatovir] (10 µM) gave a morphology score in assay [1] of 0.215. Further, the SARS-CoV-2 infection rate in assay [2] was 89% (inactive).

`Cc1ccc(-n2nc(C(C)(C)C)cc2NC(=O)NCc2cc(F)ccc2Oc2ccc3c(cnn3CCO)c2)cc1` [pexmetinib] (0.833333 µM): in assay [1], the morphology score stood at 0.226. Also, in assay [2], the SARS-CoV-2 infection rate is 105% (inactive).

The compound `CN1C2C=C(c3sccc3Br)CC1CC2` (configuration not stated) (10 µM) gave a morphology score in assay [1] of 0.427. The SARS-CoV-2 infection rate in assay [2] was 69.5% (inactive).

Regarding `Cn1nc(C(C)(C)C)cc1C(=O)N[C@@H](Cc1cccc(Cl)c1)C(=O)NCC#N` [cathepsin-inhibitor-1] (10 µM), in assay [1], the morphology score is 0.186. Further, in assay [2], the SARS-CoV-2 infection rate is 97.5% (inactive).

In turn, `CN1[C@@H]2CC[C@H]1C[C@@H](OC(=O)[C@H](CO)c1ccccc1)C2` [hyoscyamine] (10 µM) yielded a morphology score in assay [1] of 0.139. For the same compound, the SARS-CoV-2 infection rate in assay [2] was 90.5% (inactive).

For `CC(=O)N(O)C/C=C/c1cccc(Oc2ccccc2)c1` (10 µM), the morphology score in assay [1] worked out at 0.0937. The SARS-CoV-2 infection rate in assay [2] is 97.5% (inactive).

Take `O=C1[C@H](Cc2ccc(O)cc2)N2C(=O)CCN(C(=O)NCc3ccccc3)[C@H]2CN1Cc1cccc2ccccc12` (10 µM): the morphology score in assay [1] was determined as 0.0761. In addition, the SARS-CoV-2 infection rate in assay [2] was 93% (inactive).

On to `CCCCCN(C)CCC(O)(P(=O)(O)O)P(=O)(O)O` [ibandronate] (10 µM), for which, in assay [1], the morphology score was -0.0259. Further, the SARS-CoV-2 infection rate in assay [2] is 111% (inactive).

In the case of `O=C1NC(=O)C(=Cc2ccc(-c3ccc(F)cc3)o2)S1` (stereo in doubt) (10 µM), the morphology score in assay [1] is 0.0111. The SARS-CoV-2 infection rate in assay [2] was 112% (inactive).

Compound `N#C/C(=C1/SC[C@@H](c2ccc(Cl)cc2Cl)S1)n1ccnc1` [luliconazole] (10 µM) returned a morphology score in assay [1] of 0.0257. The SARS-CoV-2 infection rate in assay [2] is 104% (inactive).

In turn, `CCOc1cc(C=O)ccc1O` [ethyl-vanillin] (10 µM) showed a morphology score in assay [1] of 0.19. The SARS-CoV-2 infection rate in assay [2] was 100% (inactive).

In the case of `CCc1nc(N)nc(N)c1-c1ccc(Cl)cc1` [pyrimethamine] (0.833333 µM), the morphology score in assay [1] was -0.0159. In addition, in assay [2], the SARS-CoV-2 infection rate is 115% (inactive).

As for `O=S(=O)(c1cccc2cnccc12)N1CCCNCC1` [fasudil] (10 µM), the morphology score in assay [1] is 0.474. For the same compound, the SARS-CoV-2 infection rate in assay [2] is 100% (inactive).

In the case of `Clc1ccc(C(Cn2ccnc2)OCc2csc3c(Cl)cccc23)c(Cl)c1` (configuration not stated) [sertaconazole] (10 µM), the morphology score in assay [1] is 0.201. Further, the SARS-CoV-2 infection rate in assay [2] is 104% (inactive).

As to `O=C(O)[C@@H]1C[C@@H](C2CCCCC2)CN1C(=O)CP(=O)(O)CCCCc1ccccc1` [fosinoprilat] (10 µM), the morphology score in assay [1] worked out at 0.0775. In addition, the SARS-CoV-2 infection rate in assay [2] is 100% (inactive).

Turning to `CCCC(=O)C1CCN(c2ncnc3c2CN(C(=O)c2ccc(-c4ccccc4)cc2)CC3)CC1` (10 µM), the morphology score in assay [1] is 0.0512. Further, the SARS-CoV-2 infection rate in assay [2] was 104% (inactive).

In assay [1], `O=C(O)c1ccc(NC(=O)[C@H](Cc2ccc(O)cc2)NC(=O)c2ccccc2)cc1` [bentiromide] (10 µM) came in with a morphology score of 0.211. Also, the SARS-CoV-2 infection rate in assay [2] was 106% (inactive).

`Cc1nc2ccc(Oc3ccc(F)cc3)cc2c(=O)n1C[C@H]1CCCN(C(C)C)C1` (10 µM) yielded a morphology score in assay [1] of 0.295. In addition, in assay [2], the SARS-CoV-2 infection rate was 76% (inactive).

Turning to `CN1CCN(c2ccc(/C=C(\C#N)c3ccccc3Br)cc2)CC1` (10 µM), the morphology score in assay [1] was -0.13. Besides, the SARS-CoV-2 infection rate in assay [2] was 116% (inactive).

Take `CN1CCN(CCCN2c3ccccc3Sc3ccc(C(F)(F)F)cc32)CC1` [trifluoperazine] (0.833333 µM): in assay [1], the morphology score turned out to be 0.156. In addition, the SARS-CoV-2 infection rate in assay [2] is 96.5% (inactive).

Consider `C[C@@H](CN)CC(=O)O` [3-methyl-GABA] (10 µM), for which the morphology score in assay [1] came to 0.0225. For the same compound, the SARS-CoV-2 infection rate in assay [2] is 102% (inactive).

In turn, `Cn1cc(C(=O)C(=O)N[C@H]2CN3CCC2CC3)c2ccccc21` (10 µM) gave a morphology score in assay [1] of 0.181. The SARS-CoV-2 infection rate in assay [2] was 97.5% (inactive).
